Screening results as filed in PubChem.
Hits are enriched below; roughly 4.7% of the tested compounds scored in any of these assays.
proKLK7 act: proKLK7 zymogen activators, primary screen, biochemical, fluorescence intensity | Kallikrein-7 (Homo sapiens), P49862 | purified proKLK7, EDANS-DABCYL substrate fluorescence; 100% is mature enzyme control, 0% vehicle | activation, % at 7 µM | 0.9% of 370,000 active | AID 652039, 2013;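 active means activation above the mean of all tested compounds plus 3 SD, computed per campaign excluding outliers beyond control limits, cut at about 13% in these data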
rCAG RNA binder: binders of r(CAG) RNA repeats, primary screen, biochemical, fluorescence; AID 651821, 2012; 1.3% of 370,000 active; inhibition, % at 3 µM; r(CAG) RNA repeat, TO-PRO-1 dye displacement fluorescence;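 active means inhibition above the plate cutoff, the mean of all test compounds on that plate plus 3 SD, cut at about 35% in these data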;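 further: higher means more dye released from RNA so lower well fluorescence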
ADAM10 inh: human ADAM10 inhibitors, primary screen, biochemical, QFRET, HTS; Disintegrin and metalloproteinase domain-containing protein 10 (Homo sapiens), O14672; recombinant ADAM10, EDANS/DABCYL FRET peptide cleavage, 3 h; inhibition, % at 7 µM; 0.62% of 370,000 active;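 active means inhibition above a per-campaign cutoff equal to the mean of compounds falling between control-based bounds plus 3 SD, cut at about 20% in these data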
MPTP inh: mitochondrial permeability transition pore inhibitors, primary screen, biochemical, isolated mouse mitochondria, absorbance | Ca2+ swelling absorbance, 30 min | inhibition, % at 10 µM | 1.4% of 360,000 active | AID 602449, 2012;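 active means inhibition of 50% or more, scaled per plate between neutral and stimulator controls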
DSG3 Ab inh: inhibitors of pemphigus antibody binding to DSG3, primary screen, biochemical, bead-based, flow cytometry, scFv-GFP; Desmoglein-3 (Homo sapiens), P32926; DSG3-coupled beads, scFv-anti-DSG3-GFP binding; hits give low values; binding (percent of control), % at 10 µM; 0.48% of 310,000 active; AID 588358, 2011;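 active means binding more than 3 SD below its plate's average and above zero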;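 further: hits lower antibody fragment binding to DSG3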
Target sequence (P32926 whole entry, looked up, the tested form may be a part): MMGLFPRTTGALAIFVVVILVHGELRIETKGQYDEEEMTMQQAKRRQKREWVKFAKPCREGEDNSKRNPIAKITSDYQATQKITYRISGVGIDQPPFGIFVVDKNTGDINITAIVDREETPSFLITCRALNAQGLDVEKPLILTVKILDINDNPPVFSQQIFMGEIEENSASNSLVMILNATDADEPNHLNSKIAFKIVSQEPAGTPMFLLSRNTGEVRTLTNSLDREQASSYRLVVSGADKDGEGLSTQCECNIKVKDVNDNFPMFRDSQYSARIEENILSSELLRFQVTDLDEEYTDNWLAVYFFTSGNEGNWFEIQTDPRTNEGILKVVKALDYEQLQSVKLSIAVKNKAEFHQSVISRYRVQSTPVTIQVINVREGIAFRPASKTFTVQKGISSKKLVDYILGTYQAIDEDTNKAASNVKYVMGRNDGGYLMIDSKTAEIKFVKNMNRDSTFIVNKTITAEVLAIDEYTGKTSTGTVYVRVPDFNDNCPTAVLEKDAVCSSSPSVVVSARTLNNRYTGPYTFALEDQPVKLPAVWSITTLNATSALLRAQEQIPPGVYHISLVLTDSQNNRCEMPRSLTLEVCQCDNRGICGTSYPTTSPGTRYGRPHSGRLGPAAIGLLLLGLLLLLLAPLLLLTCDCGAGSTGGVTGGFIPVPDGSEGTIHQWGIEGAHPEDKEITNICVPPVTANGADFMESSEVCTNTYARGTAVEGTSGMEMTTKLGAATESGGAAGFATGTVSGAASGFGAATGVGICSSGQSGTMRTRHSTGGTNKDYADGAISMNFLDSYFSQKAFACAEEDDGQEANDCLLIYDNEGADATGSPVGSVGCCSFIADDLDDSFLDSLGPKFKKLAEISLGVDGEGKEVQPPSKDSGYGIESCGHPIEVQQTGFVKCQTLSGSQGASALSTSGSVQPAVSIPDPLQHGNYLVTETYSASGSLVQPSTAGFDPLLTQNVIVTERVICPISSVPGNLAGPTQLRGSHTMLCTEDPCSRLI
ADAM17 inh: ADAM17 inhibitors, primary screen, biochemical, QFRET. Disintegrin and metalloproteinase domain-containing protein 17 (Homo sapiens), P78536. recombinant ADAM17, EDANS/DABCYL FRET peptide cleavage. inhibition, % at 6.95 µM. 0.83% of 370,000 active. AID 720648, 2013;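 active means inhibition above the mean of compounds lying between control limits plus 3 SD, set per campaign, cut at about 8.5% in these data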
rCAG binder conf: small molecules binding CAG repeat RNA – biochemical, fluorescence, confirmation; shares compounds with rCAG RNA binder; r(CAG) RNA repeat, TO-PRO-1 dye displacement fluorescence; inhibition, % at 3 µM; 70% of 4,300 active; AID 652065, 2013;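 active means inhibition above a per-plate cutoff, the mean inhibition of sample wells plus 3 SD, cut at about 35% in these data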;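 further: loss of TO-PRO-1 fluorescence as compound displaces dye from 1x1 AA loop RNA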
dCAG dye counter: displacement of TO-PRO-1 from CAG DNA duplex, counter-screen for rCAG RNA repeat binder project, biochemical, fluorescence, TO-PRO-1 dye, d(CAG) DNA oligo | shares compounds with rCAG RNA binder | d(CAG) DNA oligo TO-PRO-1 dye displacement | inhibition, % at 3 µM | 94% of 4,300 active;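 active means inhibition above its plate's cutoff, the mean test-well inhibition plus 3 SD, cut at about 4.8% in these data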;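 further: hits displace the dye from DNA and so lower well fluorescence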
DNA CAG DR: inhibitors of DNA CAG/GTC TO-PRO-1 complex, dose response, counter-screen for rCAG RNA repeat binder project, biochemical, fluorescence, TO-PRO-1 dye. shares compounds with rCAG RNA binder. DNA CAG/GTC duplex TO-PRO-1 dye displacement fluorescence. IC50, µM. 20% of 250 active; in the data active means IC50 below about 10 µM
A number is an active result; - = inactive; . = not tested or not shown.

SMILES | proKLK7 act | rCAG RNA binder | ADAM10 inh | MPTP inh | DSG3 Ab inh | ADAM17 inh | rCAG binder conf | dCAG dye counter | others
NC(c1csc(NC(=O)Nc2ccccc2)n1)C1CCCCC1 (centres undefined) | - | 42 | - | - | . | - | - | 4.8
CNc1ccc(Br)cc(C(=O)/C=C/c2ccc(OC)cc2)c1=O | - | 42 | - | - | - | - | 40 | 15
CCc1ccc(NC(=O)/C(C#N)=C/c2cn(CC(=O)O)c3ccccc23)cc1 | - | 36 | - | - | - | - | - | 5.9
Oc1ccc(-c2csc(Nc3ccccn3)n2)cc1O | - | - | - | - | - | - | . | .
Cc1ccc(N=C2S/C(=C/c3cccc(OCC(=O)O)c3)C(=O)N2C)cc1C | - | 58 | - | - | - | - | 64 | 23
CCN1CCN(c2cc(C)c3cc(NC(=O)c4ccncc4)ccc3n2)CC1 | - | - | - | - | - | - | . | .
O=C(CC1S/C(=N/N=C/c2c[nH]c3ccc(OCc4ccccc4)cc23)NC1=O)Nc1ccccc1 (centres undefined) | - | 40 | - | - | - | - | 50 | 27
Nc1[nH]n2c(=O)c3c(nc2c1N=Nc1ccccc1)CCCC3 | - | 35 | - | - | - | - | - | -
CSc1ccc(/C=C(\C(=O)O)c2ccc(S(=O)(=O)N3CCCCC3)s2)cc1 | - | 59 | - | - | - | - | 55 | 20
COC(=O)/C=C/c1cccc([C@H]2[C@@H]3C=CC[C@@H](C)[C@@H]3C(=O)N2Cc2ccccc2)c1 | - | - | - | - | - | - | . | .
O=C(CSc1nc2c(oc3ccccc32)c(=O)n1CC1CCCO1)NCc1ccc(F)cc1 (centres undefined) | - | - | - | - | - | - | . | .
O=C(NCC(=O)N1CCOCC1)c1ccc(Br)o1 | - | - | - | - | - | - | . | .
CC(c1ccccc1)N1C(=O)c2ccc(C(=O)Nc3ccc(Br)cc3C(=O)O)cc2C1=O (centres undefined) | - | 52 | - | - | - | - | 81 | 77
CCOC(=O)N1CCN(S(=O)(=O)c2ccc(C(=O)NNc3nc4cc(C)cc(C)c4s3)cc2)CC1 | . | . | . | - | - | . | . | .
c1ccc(C[C@H]2CNCCN2CCc2cccc3ccccc23)cc1 | - | - | - | - | - | - | . | .
O=C(O)Cn1c(=O)c2c3c(sc2n(Cc2ccc(Cl)cc2Cl)c1=O)CCCC3 | - | 44 | - | - | - | - | 58 | 19
Cc1sc(NC(=O)Cc2ccc3c(c2)OCO3)nc1-c1ccc2c(c1)CCN2C(=O)c1ccc(F)cc1 | - | - | - | - | - | - | . | .
CCCCOc1ccc(C(=O)Nc2ccc(S(=O)(=O)Nc3onc(C)c3C)cc2)cc1 | - | 77 | - | - | . | - | 53 | 21
Cc1ccc(SCC(=O)Nc2ccc(S(=O)(=O)Nc3nccs3)cc2)cc1 | - | 49 | - | - | - | - | 50 | 15
Cn1c(O)c(/C=N/NC(=O)c2cc3ccccc3cc2O)c2ccccc21 | - | 95 | - | - | - | - | 90 | 75
CC(C)(C)OC(=O)Nc1ccc([C@H](NC(=O)OC(C)(C)C)C(=O)OC(C)(C)C)cc1 | - | - | - | - | - | - | . | .
Cc1ccc(S(=O)(=O)Oc2ccccc2/C=N/Nc2ccc(C(=O)O)cc2)cc1 | - | 50 | - | - | - | - | - | 6.1
CC(c1ccccc1)N1C(=O)c2ccc(C(=O)Nc3ccccc3C(=O)O)cc2C1=O (centres undefined) | - | 81 | - | - | - | - | 87 | 70
COc1ccc(Cl)cc1Nc1nc(-c2sc(NC(=O)c3ccco3)nc2C)cs1 | - | 35 | - | - | - | - | - | 17
CC(C)(C)OC(=O)N1CC2(CCCCC2)CC1Cc1ccc(C(F)(F)F)cc1 (centres undefined) | - | - | - | - | - | - | . | .
SMILES | proKLK7 act | rCAG RNA binder | ADAM10 inh | MPTP inh | DSG3 Ab inh | ADAM17 inh | rCAG binder conf | dCAG dye counter | others
COc1ccc(NC(=O)CN(Cc2ccccc2)Cc2ccccc2)cc1S(N)(=O)=O | - | - | - | - | - | - | . | .
COC(=O)Cn1c(=O)c2c(n(Cc3ccccc3)c1=O)N/C(=C/c1ccc(Br)cc1)C2=O | - | 62 | - | - | - | - | 75 | 40
CCC(C)NC(=O)CSc1nc2c(sc(=S)n2-c2cc(Cl)ccc2OC)c(=O)[nH]1 (centres undefined) | - | 46 | - | - | - | - | 38 | 8.5
COC1=CC(=O)c2c(ccc3ncnc(N)c23)C1=O | - | - | - | - | - | - | . | .
CCSc1nnc(NC(=O)c2nc(S(=O)(=O)Cc3ccc(F)cc3)ncc2Cl)s1 | - | 36 | - | - | - | - | - | 5.8
COC(=O)c1ccc(-c2cccc(CN3CCN(c4ncc(Cc5ccccc5)cn4)CC3)c2)cc1 | - | - | - | . | . | - | . | .
Cc1nccc(-c2cccc(N/N=C(\C#N)C(=O)c3ccccc3)c2)n1 | - | 51 | - | - | - | - | 35 | 9.3
COc1ccc(C)cc1NC(=O)C(C)N(c1ccc(C)cc1)S(C)(=O)=O (centres undefined) | - | - | - | - | - | - | . | .
CCc1nnc(NS(=O)(=O)c2ccc(N/C=C/C(=O)c3ccc(OC)cc3)cc2)s1 | - | 59 | - | - | - | - | 65 | 29
